Source: PubChem BioAssay (Tox21)
Where “and” joins values, the source holds several entries; their conditions need not be identical. Equal entries are not always repeated. Results filed as inconclusive are left out. The source holds several records for some structures; these can differ, active in one and inactive in another. Calls of active or inactive are those of the source. Calls follow the shape of the dose curve; as a rule, active = well fitted cell-killing curve with a large enough effect in the repeat runs; inconclusive = weak or mixed curves, or effect the other way; inactive = flat fitted curve, though single readings scatter.

Assay: qHTS assay to identify small molecule agonists of the sonic hedgehog signaling (Shh) pathway - cell viability counter screen (AID 1259366); also: nearly all actives have a fitted effect of over 50% in size
Conditions: NIH/3T3 Gli1-Luc viability, CellTiter-Fluor, 24 h; series mostly up to 92.4 µM; viability change, negative = cytotoxic: at the top concentration
Text: National Center for Advancing Translational Sciences [NCATS]
NIH Chemical Genomics Center [NCGC]
U.S. Environmental Protection Agency [EPA]
National Institutes of Environmental Health Sciences [NIEHS]
National Toxicology Program [NTP]
U.S. Food and Drug Administration [FDA]
The sonic hedgehog (Shh) pathway is essential for normal embryonic development. Dysregulation of the Shh pathway can cause severe developmental defects in organs. Therefore chemicals that interfere with the pathway are potential developmental toxicants. A cell line designated 3T3Gli1-Luc (DMB/OARSA/CFSAN/FDA, Laurel, MD), a NIH/3T3 derived clone containing stably integrated Gli1-Luc reporter is used to detect chemical interference of the Shh pathway, by changes in the expression of the firefly Luc gene under the control of the Gli1 transcriptional response element. This cell line was used to screen Tox21 libraries for identifying and prioritizing the potential developmental toxicants that interfere Shh pathway. The cytotoxicity of the compounds was tested in parallel by measuring the cell viability using CellTiter-Fluor assay system (Promega, Madison, WI) in the same wells.
Tox21 Assay Protocol Summary:
3T3 Gli1-Luc cells were dispensed at 2,000 per well in 5uL of culture medium into white solid bottom 1536-well plates (Greiner Bio-One, Monroe, NC) using a Multidrop Combi (Thermo Scientific, Waltham, MA) dispenser. The assay plates were incubated at 37 C and 5% CO2 for 4hr, and then 23nL of compounds dissolved in DMSO and positive control were transferred using a Pintool station (Wako, San Diego, CA). The assay plates were incubated at 37C and 5% CO2 for 24hr. For viability read, after 23hr of compound treatment, 1uL of CellTiter-Fluor reagent (Promega Corporation, Madison, WI) was added to each well of the assay plates using Flying Reagent Dispenser (FRD, Aurora Discovery, San Diego, CA) and incubated the assay plates at 37C for 1hr. The fluorescence signal was quantified using a ViewLux plate reader (Perkin Elmer, Shelton, CT).
% is scaled to controls: 0 for no effect and ±100 for the full control effect; potency is read from the fitted curve at half-maximal effect.

Compound | viability change, negative = cytotoxic | Potency
O=[N+]([O-])c1cc(Cl)c(Cl)cc1Cl | -6.57% (inactive) | –
COc1ccccc1N1CCNCC1 | 11.3% [at 42.5 µM] (inactive) | –
CCCCC(CC)COC(=O)c1c(Br)c(Br)c(Br)c(Br)c1C(=O)OCC(CC)CCCC (stereo not given) | 1.32% [at 42.5 µM] (inactive) | –
O=C(Cc1ccccc1)c1ccccc1 | -0.417% (inactive) | –
CN(C1CCCCC1)C1CCCCC1 | 1.55% (inactive) | –
Cc1nc(N(C)C)nc(OC(=O)N(C)C)c1C | -7.06% (inactive) | –
CCC(C)(C)O | 3.37% (inactive) | –
CCCCCCCCCCCCN=C(N)N | 23.3% [at 3.27 µM] (inactive) | –
CCCCCCCCP(=O)(O)O | 2.29% (inactive) | –
CCC[N+](CCC)(CCC)CCC | 10.4% (inactive) | –
CCC1(C2=NCCN2)Cc2ccccc2O1 (stereo not given) | 0.893% [at 42.5 µM] (inactive) | –
COc1ccc2c(c1OC)C(=O)O[C@H]2[C@@H]1c2cc3c(cc2CCN1C)OCO3 | – | 5.96 µM (active)
CCOC(=O)c1cncn1C(C)c1ccccc1 (stereo not given) | 1.75% [at 42.5 µM] (inactive) | –
CN1C(=O)CN=C(c2ccccc2)c2cc([N+](=O)[O-])ccc21 | -19.8% [at 42.5 µM] (inactive) | –
CC(C)(C)CC(C)(C)c1ccc(O)cc1 | – | 48.6 µM (active) and inactive
COc1ccc(C(O)(c2cncnc2)C2CC2)cc1 (stereo not given) | 1.54% (inactive) | –
CCOP(=O)(O)C(N)=O | 4.98% (inactive) | –
CC(C)c1ccc(OP(=O)(Oc2ccc(C(C)C)cc2)Oc2ccc(C(C)C)cc2)cc1 | – | inactive
Nc1cc(Cl)cc(C(=O)O)c1Cl | – | inactive
C[C@H]1O[C@H](OC2[C@@H](O)[C@@H](O)C(O)[C@H](O)[C@H]2O)[C@@H](N)C[C@@H]1N=C(N)C(=O)O (stereo not given in full) | -3.25% (inactive) | –

Compound | viability change, negative = cytotoxic | Potency
C[CH2][Hg][S]c1ccccc1C(=O)O | – | 1.72 µM (active) and 1.19 µM (active)
CCC1(CCC(C)C)C(=O)NC(=O)NC1=O | 1.17% (inactive) | –
CN(C)c1ccc(N=O)cc1 | – | 21.8 µM (active) and 21.7 µM (active)
CCSCc1ccccc1OC(=O)NC | 0.606% (inactive) | –
C[Si](Cn1cncn1)(c1ccc(F)cc1)c1ccc(F)cc1 | – | inactive
N#CC(C#N)=Cc1ccc(O)c(O)c1 | -8.04% [at 42.5 µM] (inactive) | –
c1ccc2sc(SNC3CCCCC3)nc2c1 | 17.7% (inactive) | –
CCOP(=S)(OCC)SCSc1cc(Cl)ccc1Cl | -3.25% (inactive) | –
CN1CC[C@]23c4c5ccc(O)c4O[C@H]2[C@@H](O)CC[C@H]3[C@H]1C5 | -2.53% (inactive) | –
CCOc1cccc(C2(N3CCN(c4ccccc4)CC3)CCC(C)CC2)c1 (stereo not given) | 3.62% (inactive) | –
CCCBr | 0.682% (inactive) | –
CCOC(=O)c1cn2nc(OP(=S)(OCC)OCC)cc2nc1C | 17.5% (inactive) | –
CC(Cl)C(=O)O (stereo not given) | -2.94% (inactive) | –
SCc1ccccc1 | 6.58% (inactive) | –
c1ccc2c(c1)sc1ccccc12 | – | inactive
O=C1CC[C@@]2(O)[C@H]3Cc4ccc(O)c5c4[C@@]2(CCN3CC2CC2)[C@H]1O5 | 5.46% [at 42.5 µM] (inactive) | –
CCCC1CCCCN1 (stereo not given) | -0.429% [at 42.5 µM] (inactive) | –
CC(C)C1(C)N=C(c2ncccc2C(=O)O)NC1=O (stereo not given) | -2.76% (inactive) | –
O=C([O-])c1ccccn1.O=C([O-])c1ccccn1.O=C([O-])c1ccccn1.[Cr+3] | 15.9% (inactive) | –
C=C(Cl)Cl | 3.63% (inactive) | –
